Records with an inconclusive call do not appear. Calls of active or inactive are those of the source. Unless noted, the call rests on the fitted dose curve.
Columns and labels:
[1] = molecular target: Gonadotropin-releasing hormone receptor (Homo sapiens) (UniProt P30968); assay: Human gonadotropin-releasing hormone receptor (GnRHR) small molecule agonists, calcium flux assay in GnRHR-HEK293 cells (AID 1920063); further: nearly all actives have a fitted effect of over 35% in size
Outline: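 Intracellular calcium rise is the read-out: engineered human GnRHR HEK293 cells, dye-loaded, are exposed to DMSO-dissolved compounds and fluorescence at Ex/Em 480/540 is tracked for 3 min.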

[2] = molecular target: KiSS-1 receptor (Homo sapiens) (UniProt Q969F8); assay: Human kisspeptin (KISS1R) small molecule agonists, calcium flux assay in KISS1R-HEK293 cells (AID 1920064; active means well fitted activation curve with a large enough effect in the repeat runs)
KiSS-1 receptor (Homo sapiens), sequence (Q969F8 whole entry, looked up): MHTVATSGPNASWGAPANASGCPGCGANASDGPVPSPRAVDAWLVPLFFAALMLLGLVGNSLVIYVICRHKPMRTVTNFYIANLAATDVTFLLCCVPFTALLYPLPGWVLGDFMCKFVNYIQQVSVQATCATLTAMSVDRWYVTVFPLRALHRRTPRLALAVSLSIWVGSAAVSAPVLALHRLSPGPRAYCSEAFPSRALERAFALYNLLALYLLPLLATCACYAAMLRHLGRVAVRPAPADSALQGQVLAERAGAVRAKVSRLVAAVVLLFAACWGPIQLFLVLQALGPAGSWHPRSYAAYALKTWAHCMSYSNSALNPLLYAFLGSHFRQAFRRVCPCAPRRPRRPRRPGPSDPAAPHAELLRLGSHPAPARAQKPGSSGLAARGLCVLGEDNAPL
Outline: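 Concentration-response testing used 15 concentrations in triplicate on human KISS1R-expressing HEK293 cells. Calcium-dependent fluorescence (Ex/Em 480/540) was followed kinetically for 3 min after compound transfer.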

[3] = G protein-coupled receptor (GPCR) small molecule agonists, calcium flux assay: HEK293 wild type cell line counter screen (AID 1920065)
Outline: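 Fluorescence intensity signals activation. After overnight (18 h) culture and a 1 h calcium dye load at 37 C, compounds are added by pin tool and the plate read at 480/540 nm for 3 min in 1 s steps.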

[4] = p53 small molecule agonists, cell-based qHTS assay with human liver microsomes (AID 1963577);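 further: p53 response element beta-lactamase reporter cells with liver microsomes plus NADPH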
Outline: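 Metabolically competent format: test substances, human liver microsomes and NADPH (both 0.5 mg/mL final) incubated with p53RE-bla cells 16 h at 37 C. Beta-lactamase reporter signal then quantified by fluorescence.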

[5] = p53 small molecule agonists, cell-based qHTS assay with rat liver microsomes (AID 1963578)
Outline: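 Each plate received p53RE-bla cells, then compound, then rat liver microsomes and NADPH (both 0.5 mg/mL final). Plates were held 16 h at 37 C, and beta-lactamase activity was detected with LiveBLAzer over 2 h.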

[6] = p53 small molecule agonists, cell-based qHTS assay with human liver microsomes: qHTS cell viability counter screen (AID 1963579); further: nearly all actives have a fitted effect of over 45% in size; further: potency means the concentration at half of the fitted maximal effect
Outline: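 Tox21 library compounds, delivered from DMSO stocks, were tested on p53RE-bla cells together with 0.5 mg/mL human liver microsomes and 0.5 mg/mL NADPH (final) over 16 h at 37 C; CellTiter-Glo luminescence served as the cytotoxicity measure.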

[7] = p53 small molecule agonists, cell-based qHTS assay with rat liver microsomes: qHTS cell viability counter screen (AID 1963580); further: nearly all actives have a fitted effect of over 45% in size; further: potency means the concentration at half of the fitted maximal effect
Outline: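 After the beta-lactamase ratio was read, CellTiter-Glo was added to the same wells and luminescence measured at 30 min; cells had been treated 16 h at 37 C with compounds, rat liver microsomes and NADPH (0.5 mg/mL final each).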

[8] = p53 small molecule agonists, cell-based qHTS assay: qHTS cell viability counter screen (AID 1963581); further: nearly all actives have a fitted effect of over 45% in size
Outline: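 Luminescence from CellTiter-Glo, reflecting ATP content, serves as the cytotoxicity measure; it is taken after the 2 h reporter substrate step in HCT-116 p53RE-bla cells dosed for 16 h at 37 C.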

[9] = p53 small molecule agonists, cell-based qHTS assay (AID 1963582; active means well fitted activation curve with a large enough effect in the signal ratio in the repeat runs, not every such curve was filed as active; the % refers to the signal ratio)
Outline: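 After plating, p53RE-bla cells sat 5 h in the incubator; compounds or DMSO vehicle were pinned in; a 16 h incubation at 37 C followed; FRET substrate was added and, 2 h later at RT, fluorescence was measured.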

[10] = molecular target: 5-hydroxytryptamine receptor 2A (Homo sapiens) (UniProt P28223); assay: 5-hydroxytryptamine receptor 2A (HTR2A) small molecule antagonists, cell-based qHTS assay (AID 1963586); further: nearly all actives have a fitted effect of over 45% in size
5-hydroxytryptamine receptor 2A (Homo sapiens), sequence (P28223 whole entry, looked up): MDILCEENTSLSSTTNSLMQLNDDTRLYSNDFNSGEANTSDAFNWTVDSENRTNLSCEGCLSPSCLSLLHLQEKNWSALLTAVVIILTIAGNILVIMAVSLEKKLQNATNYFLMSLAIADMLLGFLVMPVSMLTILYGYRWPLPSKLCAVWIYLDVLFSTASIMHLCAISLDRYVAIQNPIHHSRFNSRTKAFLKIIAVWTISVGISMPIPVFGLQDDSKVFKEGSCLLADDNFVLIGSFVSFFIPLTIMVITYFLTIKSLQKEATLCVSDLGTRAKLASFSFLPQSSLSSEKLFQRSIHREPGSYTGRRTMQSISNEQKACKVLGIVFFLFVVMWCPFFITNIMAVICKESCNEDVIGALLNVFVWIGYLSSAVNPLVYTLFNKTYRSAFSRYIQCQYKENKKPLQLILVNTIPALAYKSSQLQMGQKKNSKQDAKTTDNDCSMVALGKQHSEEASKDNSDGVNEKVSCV
Outline: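 CHO cells stably expressing human HTR2A were plated for 18 h at 37 C, then loaded with calcium dye for 1 h. Compounds were preincubated 5 min at room temperature before DOI (4 nM solution) was added. Kinetic fluorescence was read for 3 min.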

[11] = molecular target: 5-hydroxytryptamine receptor 2A (Homo sapiens) (UniProt P28223); assay: 5-hydroxytryptamine receptor 2A (HTR2A) small molecule agonists, cell-based qHTS assay (AID 1963587); further: nearly all actives have a fitted effect of over 30% in size; further: potency means the concentration at half of the fitted maximal effect
Outline: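 CHO cells stably expressing human HTR2A, plated 18 h, loaded with calcium dye 1 h at 37 C. Agonist mode: compounds added and intracellular calcium fluorescence recorded kinetically for 2 min at 1 sec intervals.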

[12] = molecular target: Muscarinic acetylcholine receptor M1 (Homo sapiens) (UniProt P11229); assay: Cholinergic receptor muscarinic 1 (CHRM1) small molecule agonists, cell-based qHTS assay (AID 1963589); further: nearly all actives have a fitted effect of over 35% in size
Muscarinic acetylcholine receptor M1 (Homo sapiens), sequence (P11229 whole entry, looked up): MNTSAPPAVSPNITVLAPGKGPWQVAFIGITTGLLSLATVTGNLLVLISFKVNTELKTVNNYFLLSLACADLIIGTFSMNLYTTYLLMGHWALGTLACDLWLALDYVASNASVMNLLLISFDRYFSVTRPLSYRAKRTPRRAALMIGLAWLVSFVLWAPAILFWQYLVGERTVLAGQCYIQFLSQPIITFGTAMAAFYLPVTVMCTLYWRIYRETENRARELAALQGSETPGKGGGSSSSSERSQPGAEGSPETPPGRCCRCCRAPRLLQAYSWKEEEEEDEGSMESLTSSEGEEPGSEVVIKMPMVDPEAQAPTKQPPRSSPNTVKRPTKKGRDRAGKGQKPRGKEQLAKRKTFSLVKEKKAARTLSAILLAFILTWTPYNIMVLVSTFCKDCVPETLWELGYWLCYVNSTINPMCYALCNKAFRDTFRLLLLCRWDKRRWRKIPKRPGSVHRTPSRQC
Outline: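 Fluorescent calcium dye reports M1 activation in stably transfected CHO cells. Compounds, 15 concentrations, added after 1 h dye loading at 37 C; kinetic reading at 1 sec intervals.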

[13] = cAMP Responsive Elements (CRE) small molecule agonists, cell-based qHTS assay (AID 1963590)
Outline: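 Compound exposure lasted 3 h at 37 C/5% CO2 in CRE-bla HEK 293T cells grown in assay medium with 10% dialyzed FBS and 25 mM HEPES. Reporter signal came from LiveBLAzer B/G FRET substrate, 2 h, room temperature.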

[14] = cAMP Responsive Elements (CRE) small molecule antagonists, cell-based qHTS assay (AID 1963591; active means well fitted inhibition curve with a large enough effect in the signal ratio in the repeat runs, not every such curve was filed as active; the % refers to the signal ratio)
Outline: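 Stimulation used NKH477 at a final 0.25 uM for 3 h in compound-treated CRE-bla HEK293T cells, seeded 18 h beforehand. Reporter activity was measured with LiveBLAzer B/G FRET substrate after 2 h at room temperature.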

[15] = molecular target: Beta-2 adrenergic receptor (Homo sapiens) (UniProt P07550); assay: Adrenergic beta2 receptor (ADRB2) small molecule antagonists, cell-based qHTS assay (AID 1963592); further: series mostly up to about 92 µM; nearly all actives have a fitted effect of over 50% in size
Beta-2 adrenergic receptor (Homo sapiens), sequence (P07550 whole entry, looked up): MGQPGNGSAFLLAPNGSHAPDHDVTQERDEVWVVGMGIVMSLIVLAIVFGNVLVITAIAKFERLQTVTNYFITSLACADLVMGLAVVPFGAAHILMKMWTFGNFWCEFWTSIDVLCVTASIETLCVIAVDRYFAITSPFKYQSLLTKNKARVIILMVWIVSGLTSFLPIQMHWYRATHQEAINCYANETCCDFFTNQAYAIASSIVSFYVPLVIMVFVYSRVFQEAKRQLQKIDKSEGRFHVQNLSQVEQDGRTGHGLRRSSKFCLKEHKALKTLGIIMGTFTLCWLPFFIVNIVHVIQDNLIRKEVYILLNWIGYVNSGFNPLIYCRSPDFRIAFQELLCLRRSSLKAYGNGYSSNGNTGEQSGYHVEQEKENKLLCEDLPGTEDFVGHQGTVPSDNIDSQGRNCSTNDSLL
Outline: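 Assay format: CHO-ADRB2 cells, 18-20hr seeding at 37C/5% CO2, then compound plus 1nM isoproterenol agonist mix for 0.5hr RT. Homogeneous time-resolved fluorescence cAMP detection after 1hr, expressed as 665/615 nm ratio.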

[16] = molecular target: Beta-2 adrenergic receptor (Homo sapiens) (UniProt P07550); assay: Adrenergic beta2 receptor (ADRB2) small molecule agonists, cell-based qHTS assay (AID 1963593);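 further: CHO cells stably overexpressing human ADRB2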
Outline: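 CHO cells stably over-expressing ADRB2 were plated overnight at 37C, then dosed with compounds plus a stimulation mix containing 100uM IBMX and 25uM Ro-20-1724 for 0.5hr at room temperature. cAMP was measured by HTRF competition, 1hr.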

[17] = molecular target: D(2) dopamine receptor (Homo sapiens) (UniProt P14416); assay: Dopamine D2 receptor (DRD2) small molecule agonists, cell-based qHTS assay (AID 1963594); further: nearly all actives have a fitted effect of over 35% in size
D(2) dopamine receptor (Homo sapiens), sequence (P14416 whole entry, looked up): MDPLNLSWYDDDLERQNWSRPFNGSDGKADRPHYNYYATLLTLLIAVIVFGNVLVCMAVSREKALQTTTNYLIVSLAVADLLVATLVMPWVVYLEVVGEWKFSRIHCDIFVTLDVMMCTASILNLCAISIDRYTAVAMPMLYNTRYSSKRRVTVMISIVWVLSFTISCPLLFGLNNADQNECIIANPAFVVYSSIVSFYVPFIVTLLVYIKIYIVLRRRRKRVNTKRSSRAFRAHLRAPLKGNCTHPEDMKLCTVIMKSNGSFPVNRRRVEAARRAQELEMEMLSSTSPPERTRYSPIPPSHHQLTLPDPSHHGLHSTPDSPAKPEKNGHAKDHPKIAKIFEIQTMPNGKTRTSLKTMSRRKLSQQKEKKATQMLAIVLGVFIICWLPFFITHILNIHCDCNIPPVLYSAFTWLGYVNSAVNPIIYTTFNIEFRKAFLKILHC
Outline: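 HEK293 cells stably expressing human DRD2, pre-treated with PDE inhibitor Ro20-1724 (0.1 mM final) and compound 10 min at room temperature, then stimulated with NKH477 (200nM […]) for 30 min. cAMP read by HTRF (665/620 nm).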

[18] = molecular target: D(2) dopamine receptor (Homo sapiens) (UniProt P14416); assay: Dopamine D2 receptor (DRD2) small molecule antagonists, cell-based qHTS assay (AID 1963595; active means well fitted inhibition curve with a large enough effect in the signal ratio in the repeat runs, with a control signal flat; the % refers to the signal ratio)
Outline: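 Human DRD2 antagonist qHTS measuring cAMP by HTRF. The cells are exposed to compound for 10 min, then to NKH477 (200 nM) and quinpirole (12 nM) for 30 min at RT, with Ro20-1724 (0.1 mM) present throughout.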

[19] = molecular target: Muscarinic acetylcholine receptor M1 (Homo sapiens) (UniProt P11229); assay: Cholinergic receptor muscarinic 1 (CHRM1) small molecule antagonists, cell-based qHTS assay (AID 1963588); further: nearly all actives have a fitted effect of over 40% in size
Outline: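 Compounds were tested at 15 concentrations in three independent runs. Dye-loaded CHRM1-CHO cells were exposed 5 min at room temperature before stimulation by acetylcholine added at 50nM. Intracellular calcium was read kinetically on FDSS for 3 min.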

Measured: Potency

Gonadotropin-releasing hormone receptor (Homo sapiens), sequence (P30968 whole entry, looked up): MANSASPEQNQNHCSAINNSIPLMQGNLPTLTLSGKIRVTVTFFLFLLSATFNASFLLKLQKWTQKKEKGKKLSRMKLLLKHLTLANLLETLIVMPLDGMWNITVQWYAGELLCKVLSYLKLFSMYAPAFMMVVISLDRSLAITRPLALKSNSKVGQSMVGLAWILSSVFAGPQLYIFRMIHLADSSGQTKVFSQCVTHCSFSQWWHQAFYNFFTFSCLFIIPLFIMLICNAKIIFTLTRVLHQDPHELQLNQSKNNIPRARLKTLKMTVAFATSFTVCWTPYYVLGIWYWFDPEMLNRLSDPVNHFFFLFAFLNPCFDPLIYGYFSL

O=C1C(O)=C(O)C(=O)C(O)=C1O
active: [11] 47.7 nM
not listed: [19]
inactive: all other assays above

COc1cc(/C=C/C(N)=O)cc(OC)c1OC
not listed: [16]
inactive: all other assays above

N#CCc1cccc(C(F)(F)F)c1
active: [6] 40.8 µM | [7] 45.8 µM
not listed: [14]
inactive: all other assays above

CC(=O)/C=C/c1ccco1
inactive: all assays above

CCOC(=O)OC(=O)OCC
inactive: all assays above

CC(O)C(CO)C(C)O (stereo unspecified)
inactive: all assays above
